Screening results from PubChem BioAssay.
Most compounds without a hit are left out; they make up all but 3.2% or so of the library.
MsrA inh – bovine MsrA enzyme inhibitors, primary screen, biochemical, absorbance, HTS | inhibition, % at 15.5 µM | purified bovine MsrA, absorbance read-out | Methionine sulfoxide reductase A (Bos taurus) | hit rate 0.75% among 360,000; in the data active means inhibition above about 4.5%;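 further: 0% = vehicle wells with enzyme and 100% = reference inhibitor wells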
rCAG RNA binder – binders of r(CAG) RNA repeats, primary screen, biochemical, fluorescence | r(CAG) RNA repeat, TO-PRO-1 dye displacement fluorescence | inhibition, % at 3 µM | hit rate 1.3% among 370,000 | AID 651821, 2012;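 active means inhibition above the plate cutoff, the mean of all test compounds on that plate plus 3 SD, cut at about 35% in these data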;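 further: 0% = DMSO alone and 100% = 100 µM mitoxantrone as full dye displacement; higher means more dye released from RNA so lower well fluorescence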
PG9 binder – binders of HIV-1 gp120 antibody PG9, primary screen, biochemical, TR-FRET. TR-FRET gp120-PG9 antibody binding. HIV-1 gp120 / PG9 antibody interaction. inhibition, % at 6.7 µM. hit rate 0.43% among 360,000; in the data active means inhibition above about 8.5%
MsrA act – bovine MsrA enzyme activators, primary screen, biochemical, absorbance, HTS; hit rate 0.3% among 360,000; Methionine sulfoxide reductase A (Bos taurus); purified bovine MsrA, absorbance read-out; activation, % at 10.6 µM; in the data active means activation above about 7.5%;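 further: 0% = vehicle and 100% = reference activator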
HGIII-sPLA2 inh – human group III sPLA2 inhibitors, primary screen, biochemical, QFRET, BODIPY PC-A2 liposome substrate | Group 3 secretory phospholipase A2 (Homo sapiens), Q9NZ20 | AID 743126, 2013 | inhibition, % at 12.2 µM | QFRET BODIPY PC-A2 liposome hydrolysis, fluorescence | hit rate 0.56% among 370,000;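 active means inhibition above mean plus 3 SD of compounds lying within the high and low control bounds, cut at about 19% in these data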;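 further: 0% = median of test compound wells and 100% = no enzyme DMSO wells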
Target sequence (Q9NZ20 whole entry, looked up): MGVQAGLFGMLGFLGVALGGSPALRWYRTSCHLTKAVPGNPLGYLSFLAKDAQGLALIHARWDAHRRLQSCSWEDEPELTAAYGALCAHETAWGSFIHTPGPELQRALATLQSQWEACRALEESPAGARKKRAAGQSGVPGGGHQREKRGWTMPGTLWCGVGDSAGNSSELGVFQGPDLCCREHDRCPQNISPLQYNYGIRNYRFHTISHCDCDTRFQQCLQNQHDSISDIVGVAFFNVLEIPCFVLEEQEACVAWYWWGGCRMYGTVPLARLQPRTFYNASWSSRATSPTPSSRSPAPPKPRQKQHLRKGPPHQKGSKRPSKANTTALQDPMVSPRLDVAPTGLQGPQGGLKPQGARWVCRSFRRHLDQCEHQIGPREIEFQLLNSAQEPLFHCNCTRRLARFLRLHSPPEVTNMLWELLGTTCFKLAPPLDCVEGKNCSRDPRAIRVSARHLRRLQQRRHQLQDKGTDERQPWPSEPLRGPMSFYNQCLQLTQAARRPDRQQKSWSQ
MsrA activ conf – bovine MsrA activators, retest, confirmation, biochemical, absorbance, HTS; hit rate 12% among 1,000; activation, % at 10.6 µM; shares compounds with MsrA act; purified bovine MsrA, absorbance read-out; in the data active means activation above about 4%;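 further: enzyme coupled to thioredoxin and thioredoxin reductase with NADPH; 0% = vehicle wells and 100% = reference activator wells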
An asterisk follows results filed as active.

Results for O=S1(=O)c2ccc(N3CCC[C@H]3CO)cc2OCCCN1C1CC1 ?
rCAG RNA binder: 3.6; HGIII-sPLA2 inh: -7.6

How did Cc1cc(C)cc(N(CC(=O)Nc2ccccc2C(=O)N2CCOCC2)S(C)(=O)=O)c1 do in these assays?
MsrA inh: -0.7; rCAG RNA binder: -3.4; PG9 binder: -0.7; MsrA act: 9.2*; HGIII-sPLA2 inh: -1.4; MsrA activ conf: -1.6

Results for Cc1nn(CCC(=O)NNC(=S)Nc2cccc(Cl)c2)c(C)c1[N+](=O)[O-] ?
MsrA inh: 0.2; rCAG RNA binder: 14.3; PG9 binder: -1.4; MsrA act: 11.1*; HGIII-sPLA2 inh: 15.4; MsrA activ conf: 0.0

What do the screens show for `N#Cc1cccc(-n2cc(COC(=O)NCCc3ccccc3)nn2)c1`?
rCAG RNA binder: -1.6; HGIII-sPLA2 inh: 3.1

Results for COc1ccc(/C=C/C(=O)Nc2ccccc2)cc1OC ?
MsrA inh: 2.3; rCAG RNA binder: 2.8; PG9 binder: -1.7; MsrA act: -1.5; HGIII-sPLA2 inh: 11.7

What do the screens show for `C[C@@H]1CCN(C2CC2)S(=O)(=O)c2c(cccc2N2CC[C@@H](N(C)C)C2)O1`?
rCAG RNA binder: 3.5; HGIII-sPLA2 inh: -3.9

What do the screens show for `O=C(NNC(=S)Nc1ccc(Br)cc1Cl)c1ccncc1`?
MsrA inh: 2.3; rCAG RNA binder: 34.2; PG9 binder: -0.8; MsrA act: -0.8; HGIII-sPLA2 inh: -6.6

Results for CCOC(=O)c1ccc(NC(=O)c2cc(F)c(F)cc2Cl)cc1 ?
MsrA inh: 1.4; rCAG RNA binder: -3.2; PG9 binder: 1.8; MsrA act: 8.7*; HGIII-sPLA2 inh: 1.7; MsrA activ conf: 0.6

What do the screens show for `Cc1ccc(-n2[nH]c(C)c(C=Nc3ccc4[nH]c(=O)[nH]c4c3)c2=O)cc1`?
MsrA inh: 3.3; rCAG RNA binder: 7.2; PG9 binder: -0.3; MsrA act: 7.8*; HGIII-sPLA2 inh: -1.5; MsrA activ conf: -0.5

How did COc1ccc(C(=O)OCC(=O)c2ccc(C3CCCCC3)cc2)cc1 do in these assays?
MsrA inh: -0.8; rCAG RNA binder: 1.7; PG9 binder: -3.0; MsrA act: -0.8; HGIII-sPLA2 inh: -2.5

What do the screens show for `COc1ccc(C(=O)N/C(=C\c2cn(S(=O)(=O)N(C)C)c3ccccc23)C(=O)NCCN2CCOCC2)cc1`?
MsrA inh: 4.6*; rCAG RNA binder: 2.3; PG9 binder: 0.8; MsrA act: 18.3*; HGIII-sPLA2 inh: 0.6; MsrA activ conf: -1.3

What do the screens show for `Cc1ccc(S(=O)(=O)NC(=O)Nc2ccc(N(C)C)cc2)cc1`?
MsrA inh: 1.3; rCAG RNA binder: 8.1; PG9 binder: -110.6; MsrA act: -2.0; HGIII-sPLA2 inh: 16.6

Results for CCCOc1ccc(C(=O)Nc2ccc(N(C)C)cc2)cc1 ?
MsrA inh: 1.2; rCAG RNA binder: -4.6; PG9 binder: -5.8; MsrA act: -5.4; HGIII-sPLA2 inh: 13.5

Results for CN(C)c1nc(NC(C)(C)C)nc(SCC(=O)Nc2ccccc2)n1 ?
MsrA inh: 0.3; rCAG RNA binder: -10.2; PG9 binder: 2.0; MsrA act: 7.7*; HGIII-sPLA2 inh: -22.6; MsrA activ conf: -2.9

Results for CC(OC(=O)CNC(=O)C12CC3CC(CC(C3)C1)C2)C(=O)Nc1ccc(S(N)(=O)=O)cc1 (centres undefined) ?
MsrA inh: -0.1; rCAG RNA binder: 1.5; PG9 binder: -4.1; MsrA act: 9.1*; HGIII-sPLA2 inh: -7.7; MsrA activ conf: 2.6

What do the screens show for `COC(=O)CNC(=O)COC(=O)/C=C/c1ccc2ccccc2n1`?
MsrA inh: 1.6; rCAG RNA binder: -5.8; PG9 binder: -0.7; MsrA act: 8.7*; HGIII-sPLA2 inh: 0.6; MsrA activ conf: -2.5

Results for CN(C(=O)c1cccc(NC(=O)Cc2cccc(NC(=O)C3CCN(C(=O)c4ccccc4)CC3)c2)c1)C1CC1 ?
MsrA inh: -1.1; rCAG RNA binder: 2.0; PG9 binder: 0.8; MsrA act: 8.7*; HGIII-sPLA2 inh: -2.2; MsrA activ conf: -0.6

Results for NC1=C(Br)C(=O)c2ccccc2C1=O ?
MsrA inh: 0.7; rCAG RNA binder: -2.2; PG9 binder: -8.4; MsrA act: 9.7*; HGIII-sPLA2 inh: 12.3; MsrA activ conf: 9.4*

What do the screens show for `NC(=O)C1CCN(c2nc(-c3ccc(OCc4ccccc4)cc3)cs2)CC1`?
HGIII-sPLA2 inh: 18.6

How did O=C1NC(=S)SC1=Cc1ccc2c(c1)OCO2 do in these assays?
MsrA inh: 0.3; rCAG RNA binder: 1.4; PG9 binder: 0.6; MsrA act: -3.5; HGIII-sPLA2 inh: 4.0

How did O=C1C(O)=CC(=C(c2ccccc2)c2ccccc2)c2ccccc21 do in these assays?
MsrA inh: 0.2; rCAG RNA binder: 6.5; PG9 binder: -0.8; MsrA act: 9.8*; HGIII-sPLA2 inh: -4.3; MsrA activ conf: 1.7

Results for Cc1ccc(S(=O)(=O)N2CCC(C(=O)NCCCOC(C)C)CC2)cc1 ?
MsrA inh: -0.8; rCAG RNA binder: -3.8; PG9 binder: 0.5; MsrA act: 7.7*; HGIII-sPLA2 inh: 1.0; MsrA activ conf: -0.1

Results for CCCCNS(=O)(=O)CC1NCCc2ccccc21 (centres undefined) ?
rCAG RNA binder: 2.7; HGIII-sPLA2 inh: 7.4

How did COc1ccc(S(=O)(=O)NCc2ccc(C(=O)O)cc2)cc1 do in these assays?
MsrA inh: 0.8; rCAG RNA binder: -2.5; PG9 binder: -0.4; MsrA act: 7.9*; HGIII-sPLA2 inh: 9.3; MsrA activ conf: -1.5

What do the screens show for `O=C(Nc1ccccc1Br)C1CCCN1S(=O)(=O)c1cccc2nsnc12` (centres undefined)?
MsrA inh: 1.8; rCAG RNA binder: -0.2; PG9 binder: -1.8; MsrA act: 14.5*; HGIII-sPLA2 inh: 4.8; MsrA activ conf: -0.1

Results for Cc1cc(C)nc(NC(=O)/C=C/c2cccs2)c1 ?
MsrA inh: 3.7; rCAG RNA binder: -4.7; PG9 binder: -1.7; MsrA act: -3.5; HGIII-sPLA2 inh: 16.2

Results for O=C(Nc1ccc(Cl)cn1)c1ccccc1[N+](=O)[O-] ?
MsrA inh: 0.3; rCAG RNA binder: 0.6; PG9 binder: -1.2; MsrA act: -3.9; HGIII-sPLA2 inh: 2.0

How did COc1cccc2c(=O)cc(C)n(CC(=O)Nc3ccc(C)c(C)c3)c12 do in these assays?
MsrA inh: 0.2; rCAG RNA binder: -0.6; PG9 binder: 2.0; MsrA act: 9.4*; HGIII-sPLA2 inh: -11.0; MsrA activ conf: 0.4
